The panel holds about 83,000 compounds, 20% with a hit somewhere; the sample as a whole holds those more often.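 For each line, cells grew in 96-well plates with the test compound present at a single concentration for 48 hours.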 Values without a mark were called inactive. Calls of active or inactive are those of the source. How the source made its calls: active means growth percent below 10; inactive means the rest.

From PubChem BioAssay (NCI) come the findings set out here.

Among the test systems are SR leukemia; RPMI-8226 leukemia; OVCAR-8 ovarian; OVCAR-5 ovarian; SK-OV-3 ovarian; IGROV1 ovarian; OVCAR-3 ovarian; HS 578T breast; NCI/ADR-RES ovarian; T-47D breast; BT-549 breast; MDA-MB-435 melanoma; SW-620 colon; MCF7 breast; HCT-116 colon; HCC-2998 colon; KM12 colon.
Common to all, as to assay: NCI-60 one-dose screen, 48 h (100 = growth as untreated, 0 = no growth, -100 = all killed)
Holding throughout (settings): 10 µM unless noted

Regarding `C=C(C)[C@@H]1CC[C@]2(C(=O)O)CC[C@]3(C)[C@H](CC[C@@H]4[C@@]5(C)C/C(=C/c6ccco6)C(=O)C(C)(C)[C@@H]5CC[C@]43C)[C@@H]12`, the growth with SR leukemia was 31.9% [100 µM]; with RPMI-8226 leukemia, 2.97% [100 µM] (active); with OVCAR-8 ovarian, -17.6% [100 µM] (active); in the experiment on OVCAR-5 ovarian it was -44.4% [100 µM] (active); in the experiment with SK-OV-3 ovarian, -54.2% [100 µM] (active); in the experiment with IGROV1 ovarian, -63.2% [100 µM] (active). Besides, the growth in the experiment on OVCAR-3 ovarian was -59.1% [100 µM] (active); in the experiment on HS 578T breast, -1.95% [100 µM] (active); in the experiment on NCI/ADR-RES ovarian, -43.8% [100 µM] (active); with T-47D breast, -8.1% [100 µM] (active); in the experiment on BT-549 breast it was -67.8% [100 µM] (active); with MDA-MB-435 melanoma, -75.9% [100 µM] (active). Besides, the growth in the experiment with SW-620 colon is -34.7% [100 µM] (active); with MCF7 breast it was -53.2% [100 µM] (active); in the experiment with HCT-116 colon, -74.7% [100 µM] (active); in the experiment on HCC-2998 colon, -78.1% [100 µM] (active); with KM12 colon it was -96.3% [100 µM] (active).
Turning to `COc1ncc(-c2ccc3nc(N)n(-c4ccccc4C(F)(F)F)c(=O)c3c2)cc1S(=O)(=O)Nc1ccc(F)cc1F`, the growth in the experiment on SR leukemia is 39%; in the experiment with RPMI-8226 leukemia, 2.65% (active); with OVCAR-8 ovarian, 50.1%; in the experiment on OVCAR-5 ovarian, 14.7%; in the experiment on SK-OV-3 ovarian, 72.1%; with IGROV1 ovarian it was 8.17% (active). In addition, the growth with OVCAR-3 ovarian is 6.35% (active); in the experiment with HS 578T breast it was 42.3%; with NCI/ADR-RES ovarian, 25.4%; in the experiment on T-47D breast, 30.3%; in the experiment with BT-549 breast it was 49.1%; in the experiment with MDA-MB-435 melanoma it was 31.2%. In addition, the growth with SW-620 colon was 34.2%; with MCF7 breast, 43.7%; in the experiment on HCT-116 colon, 32.5%; in the experiment with HCC-2998 colon it was 39.7%; in the experiment on KM12 colon, 21.1%.
Take `Clc1ccc(/C=N/Nc2nc3ccccc3s2)c(Cl)c1`: the growth in the experiment with SR leukemia is 91%; with RPMI-8226 leukemia, 91.2%; with OVCAR-8 ovarian it was 79.3%; with OVCAR-5 ovarian, 103%; with SK-OV-3 ovarian, 74%; with IGROV1 ovarian, 67%. The growth was 87.3% in the experiment with OVCAR-3 ovarian; 84.8% in the experiment with HS 578T breast; 89.7% in the experiment with NCI/ADR-RES ovarian; 74.4% with T-47D breast; 115% in the experiment with BT-549 breast; 91.9% in the experiment on MDA-MB-435 melanoma. For the same molecule, the figures for the growth in the experiment with HCT-116 colon, with HCC-2998 colon and in the experiment on KM12 colon were 80.6%, 101% and 94%, respectively.
For `CCCCNC(=O)NS(=O)(=O)Cc1ccccc1`, the growth in the experiment with SR leukemia was 108%; in the experiment with RPMI-8226 leukemia it was 95.8%; in the experiment on OVCAR-8 ovarian, 100%; in the experiment on OVCAR-5 ovarian, 108%; in the experiment with SK-OV-3 ovarian, 107%; in the experiment with IGROV1 ovarian, 97.3%. Also, the growth with OVCAR-3 ovarian is 109%; in the experiment with HS 578T breast, 107%; in the experiment with NCI/ADR-RES ovarian, 112%; in the experiment on T-47D breast it was 113%; in the experiment on BT-549 breast, 104%; in the experiment with MDA-MB-435 melanoma it was 116%. In addition, the growth is 108% in the experiment on SW-620 colon; 96.6% in the experiment on MCF7 breast; 112% in the experiment on HCT-116 colon; 110% in the experiment with HCC-2998 colon; 109% with KM12 colon.
Regarding `C=C(C)[C@@H]1CC[C@]2(C(N)=O)CC[C@]3(C)[C@H](CC[C@@H]4[C@@]5(C)CC[C@H](O)C(C)(C)[C@@H]5CC[C@]43C)[C@@H]12`, the growth is 15.5% [100 µM] in the experiment on SR leukemia; -19.8% [100 µM] (active) in the experiment on RPMI-8226 leukemia; -64.8% [100 µM] (active) in the experiment with OVCAR-8 ovarian; -21.6% [100 µM] (active) with OVCAR-5 ovarian; -45.7% [100 µM] (active) in the experiment on SK-OV-3 ovarian; -58.1% [100 µM] (active) in the experiment with IGROV1 ovarian. The growth is -46.6% [100 µM] (active) with OVCAR-3 ovarian; -1.7% [100 µM] (active) in the experiment with HS 578T breast; -8.91% [100 µM] (active) with NCI/ADR-RES ovarian; -24.8% [100 µM] (active) in the experiment with T-47D breast; -21.6% [100 µM] (active) in the experiment on BT-549 breast; -4.44% [100 µM] (active) with MDA-MB-435 melanoma. Besides, the growth in the experiment with SW-620 colon was -4.49% [100 µM] (active); in the experiment with MCF7 breast, -12.5% [100 µM] (active); with HCC-2998 colon, -39% [100 µM] (active); with KM12 colon, -63.5% [100 µM] (active).
For the molecule `C=C(C)[C@@H]1CC[C@]2(COCCCN)CC[C@]3(C)[C@H](CC[C@@H]4[C@@](C)(CCCNCCCN)[C@H](C(=C)C)CC[C@]43C)[C@@H]12`, the growth with SR leukemia was 44.4% [100 µM]; in the experiment on RPMI-8226 leukemia it was -53.4% [100 µM] (active); with OVCAR-8 ovarian, -56.7% [100 µM] (active); in the experiment on OVCAR-5 ovarian, -63.6% [100 µM] (active); in the experiment with SK-OV-3 ovarian, -60.4% [100 µM] (active); in the experiment on IGROV1 ovarian, -58.6% [100 µM] (active). In addition, the growth in the experiment with OVCAR-3 ovarian was -53.3% [100 µM] (active); in the experiment on HS 578T breast, -39.2% [100 µM] (active); in the experiment with NCI/ADR-RES ovarian, -53.6% [100 µM] (active); with T-47D breast, -60.6% [100 µM] (active); in the experiment with BT-549 breast, -43.2% [100 µM] (active); in the experiment on MDA-MB-435 melanoma, -68.5% [100 µM] (active). Also, the growth is -67% [100 µM] (active) in the experiment on SW-620 colon; -47.9% [100 µM] (active) in the experiment with MCF7 breast; -31.7% [100 µM] (active) in the experiment with HCT-116 colon; -55% [100 µM] (active) in the experiment with HCC-2998 colon; -62.5% [100 µM] (active) in the experiment with KM12 colon.
Turning to `C=C(C)[C@@H]1CC[C@]2(COC(=O)c3ccccc3C(=O)O)CC[C@]3(C)[C@H](CC[C@@H]4[C@@]5(C)CC[C@H](OC(=O)c6ccccc6C(=O)O)C(C)(C)[C@@H]5CC[C@]43C)[C@@H]12`, the growth in the experiment with SR leukemia was 63.8% [100 µM]; in the experiment with RPMI-8226 leukemia, 28.4% [100 µM]; in the experiment with OVCAR-8 ovarian, 46.7% [100 µM]; with OVCAR-5 ovarian, 105% [100 µM]; in the experiment on SK-OV-3 ovarian it was 47.9% [100 µM]; in the experiment with IGROV1 ovarian, 31% [100 µM]. Besides, the growth in the experiment with OVCAR-3 ovarian is 2% [100 µM] (active); in the experiment on HS 578T breast it was -3.77% [100 µM] (active); with NCI/ADR-RES ovarian, 23.1% [100 µM]; in the experiment on T-47D breast it was 39.6% [100 µM]; in the experiment on BT-549 breast, 28.1% [100 µM]; with MDA-MB-435 melanoma, 30.8% [100 µM]. For the same molecule, the growth is 41.7% [100 µM] with SW-620 colon; 48.6% [100 µM] with MCF7 breast; 21.3% [100 µM] in the experiment with HCT-116 colon; 4.42% [100 µM] (active) in the experiment with HCC-2998 colon; 11.8% [100 µM] in the experiment on KM12 colon.
